Activity calls are given as the source filed them.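 How the source made its calls, unless noted: active means visual image review flags a hit and inhibition of aggregation exceeds 20%; inconclusive means visual hit but inhibition at or below 20%; inactive means no hit on visual image review.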

Assay [1] is described as follows: inhibitors of TNFa-induced NFkB p65 translocation, primary screen, imaging, HUVEC, MLSMR starter and 10KST1 sets (AID 438;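 active means inhibition above 20% together with a positive visual image hit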;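 further: compound added about 3h40 before a 20 min TNFalpha stimulation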;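 on inhibition: signal is the nuclear over cytoplasmic p65 intensity ratio per well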). The note with it: HUVEC TNFa-induced p65 nuclear translocation; cell count: measured here: nuclei count (cytotoxicity indicator), at 2.08 µM; inhibition: at 2 µM, stronger effect = higher value, 0% TNFa-plus-vehicle, 100% no-TNFa wells.
A short description of assay [2]: reduction of polyQ htt aggregates in cells – imaging, exon1htt(103Q)mCFP cells, high-content imaging, primary screen (AID 483).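 Further: compound exposure lasted 3 days before fixation.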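 On nuclei count: percent of the per-plate median nuclei count of sample wells.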 The note with it: exon1htt(103Q)mCFP cell line, aggregate imaging, at 2 µM; inhibition of aggregation: stronger effect = higher value; nuclei count: measured here: cell count, toxicity.
Assay [3] is described as follows: endothelial E-selectin expression blockers – imaging, HUVEC, immunofluorescence, MLSMR starter and 10KST1 sets, primary screen (AID 487;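 active means visually confirmed hit in the image check and inhibition above 20%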;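 on inhibition: signal is fraction of cell area covered by stained E-selectin grains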;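 on nuclei count: 100% = median nuclei count of all wells on the same plate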). The note with it: HUVEC TNFalpha-induced E-selectin immunofluorescence imaging, at 2 µM; inhibition: stronger effect = higher value; nuclei count: measured here: cell number, toxicity.
Assay [4] deals with Voltage-gated potassium channel subunit beta-2 (Rattus norvegicus) (UniProt P62483). The assay can be described thus: inhibitors of rat Kvbeta2 reductase activity – biochemical, NADPH fluorescence, primary screen (AID 622;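 active means fluorescence slope higher than the sample average by over 3 SD, cut at about -0.22 in these data, passing the limit was not always enough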;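 further: slope of raw intensity against log time taken from 70 to 1610 s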). The settings on record: recombinant KvBeta, 4-cyanobenzaldehyde reduction, at 10 µM, stronger effect = higher value.
The target is the same in assay [5]. Briefly: enhancers of rat Kvbeta2 NADPH turnover – biochemical, NADPH fluorescence, primary screen (AID 623;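 active means NADPH fluorescence slope more negative than the mean of all samples by about 3 SD, 99.7% confidence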;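 further: fluorescence intensity change per second fitted from 20 to 320 s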). The settings on record: Recombinant KvBeta, NADPH fluorescence decrease slope, 10 min; at 10 µM; stronger effect = lower value.
For assay [6], the target named is Alpha-2C adrenergic receptor (Homo sapiens) (UniProt P18825). The assay can be described thus: compounds altering alpha2C-coupled GIRK flux – cell-based, HEK293 alpha2C/GIRK1/2, thallium flux, primary screen (AID 624;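 active means fluorescence slope after compound addition differing from the mean of all screened samples at 99.7% confidence, in either direction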;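 further: slope of fluorescence ratio to pre-addition baseline per second over 15 to 24 s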). The settings on record: thallium flux BTC fluorescence, at 10 µM, actives lie on both sides.
Assay [7] can be described thus: blockers of RIG-like receptor reporter activation – cell-based, Sendai virus stimulus, luciferase, 10K MLSCN set, TLR/RLR signaling modifier project, primary screen (AID 602276;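 active means inhibition at or above 50% at 10 µM; inactive means inhibition below 50%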;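 further: firefly luciferase from ISG56 promoter only with Renilla not read in this screen; 0% = Sendai virus plus DMSO and 100% = medium plus DMSO without virus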). The settings on record: HEK293 RL24 IRF3 luciferase reporter, at 10 µM, stronger effect = higher value. In general terms: Reporter assays use an easily measured gene product as a stand-in for the process of interest.

A short description of assay [8]: TLR3 IRF3 reporter activation blockers – cell-based, poly I:C stimulus, luciferase, 10K MLSCN set, primary screen (AID 602277;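 active means inhibition of the reporter signal at or above 50%; inactive means inhibition below 50%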). The settings on record: HEK293-TLR3 RL24 IRF3 luciferase reporter, at 10 µM, stronger effect = higher value.

Chain of Alpha-2C adrenergic receptor (Homo sapiens) (P18825 whole entry, looked up): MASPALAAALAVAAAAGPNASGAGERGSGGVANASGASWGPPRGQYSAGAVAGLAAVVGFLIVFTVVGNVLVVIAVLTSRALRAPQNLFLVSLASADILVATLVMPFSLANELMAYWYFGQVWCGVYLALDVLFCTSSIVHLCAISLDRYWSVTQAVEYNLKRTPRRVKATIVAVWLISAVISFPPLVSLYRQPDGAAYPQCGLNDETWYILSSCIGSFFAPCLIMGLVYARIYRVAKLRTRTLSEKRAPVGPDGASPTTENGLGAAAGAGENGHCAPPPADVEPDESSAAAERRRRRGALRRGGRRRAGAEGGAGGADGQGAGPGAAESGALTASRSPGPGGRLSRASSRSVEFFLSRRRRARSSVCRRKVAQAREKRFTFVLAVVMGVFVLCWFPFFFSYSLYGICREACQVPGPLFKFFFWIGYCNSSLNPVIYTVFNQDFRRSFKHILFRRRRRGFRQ
Chain of Voltage-gated potassium channel subunit beta-2 (Rattus norvegicus) (P62483 whole entry, looked up): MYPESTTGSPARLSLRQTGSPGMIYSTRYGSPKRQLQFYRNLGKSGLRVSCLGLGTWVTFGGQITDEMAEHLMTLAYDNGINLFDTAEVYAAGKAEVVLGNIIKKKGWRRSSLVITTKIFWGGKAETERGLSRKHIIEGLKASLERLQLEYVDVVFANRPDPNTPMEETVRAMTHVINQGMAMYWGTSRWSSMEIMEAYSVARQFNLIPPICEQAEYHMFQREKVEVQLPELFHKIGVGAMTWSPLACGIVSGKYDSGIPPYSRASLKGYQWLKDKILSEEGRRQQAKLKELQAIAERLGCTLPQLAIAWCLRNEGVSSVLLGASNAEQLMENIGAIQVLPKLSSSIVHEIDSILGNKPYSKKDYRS

`O=C(NCc1ccco1)c1cnc2n(c1=O)CCS2`: in assay [1], the cell count was 188. The inhibition (commonly the relative decrease from the control value, in per cent) in assay [1] is 4.4% (inactive); in assay [3], 7.8% (inactive); in assay [7], 10% (inactive); in assay [8] it was 2.98% (inactive). The inhibition of aggregation in assay [2] is 5.7% (inactive). Further, the figures for the nuclei count in assay [2] and in assay [3] were 66.8% and 93.2%, respectively. Besides, the fluorescence slope in assay [4] was -0.419 (inactive). For the same molecule, the NADPH fluorescence slope in assay [5] was -1.2e-05 (inactive). Further, in assay [6], the slope was 0.00633 (inactive).

As to `O=C(COC(=O)C12CC3CC(CC(C3)C1)C2)NCc1ccco1`, the cell count in assay [1] stood at 661. Besides, the inhibition in assay [1] is 3.4% (inactive); in assay [3], -28.3% (inactive); in assay [7] it was 11.1% (inactive); in assay [8], 31.8% (inactive). For the same molecule, the inhibition of aggregation in assay [2] was -6.5% (inactive). The figures for the nuclei count in assay [2] and in assay [3] were 109% and 113%, respectively. The fluorescence slope in assay [4] is -0.561 (inactive). In addition, in assay [5], the NADPH fluorescence slope was 7.7e-06 (inactive). The slope in assay [6] was 0.00593 (inactive).

For the molecule `CCOC(=O)C(CCc1nnc(N)s1)C(=O)OCC`, the cell count in assay [1] was found to be 710. Also, the inhibition in assay [1] was -6.3% (inactive); in assay [3] it was -16.4% (inactive); in assay [7], 16.5% (inactive); in assay [8] it was 11.9% (inactive). In assay [2], the inhibition of aggregation is 3.1% (inactive). For the same molecule, the nuclei count in assay [2] was found to be 105%; in assay [3], 98.7%. For the same molecule, in assay [4], the fluorescence slope was -0.474 (inactive). The NADPH fluorescence slope in assay [5] is 1.7e-06 (inactive). In addition, the slope in assay [6] is 0.00419 (inactive).

Take `Cc1cc(OCC(=O)NCCO)cc(C)c1Cl`: the cell count in assay [1] stood at 419. Further, the inhibition in assay [1] was -2.3% (inactive); in assay [3], 28.3% (inactive); in assay [7], -0.456% (inactive); in assay [8] it was 24.5% (inactive). For the same molecule, in assay [2], the inhibition of aggregation was 11.1% (inactive). Also, the nuclei count in assay [2] was determined as 73.3%; in assay [3], 92.3%. Besides, the fluorescence slope in assay [4] was -0.428 (inactive). For the same molecule, the NADPH fluorescence slope in assay [5] is 2.8e-05 (inactive). The slope in assay [6] was 0.00371 (inactive).

In the case of `Cc1nc2sc(C(c3cccs3)N3CCOCC3)c(O)n2n1` (stereo not given), the cell count in assay [1] turned out to be 591. Moreover, the inhibition in assay [1] was -0.3% (inactive); in assay [3] it was -5.1% (inactive); in assay [7], 9.99% (inactive); in assay [8], 32.1% (inactive). In addition, the inhibition of aggregation in assay [2] was -28.8% (inactive). The nuclei count in assay [2] amounted to 112%; in assay [3] it was 115%. The fluorescence slope in assay [4] was -0.553 (inactive). Also, the NADPH fluorescence slope in assay [5] was -4.2e-05 (inactive). For the same molecule, the slope in assay [6] is 0.00703 (inactive).

As for `CN(C)c1ccc(-c2nn3c(-c4ccc(Cl)cc4Cl)nnc3s2)cc1`, the cell count in assay [1] amounted to 321. The inhibition is 2.6% (inactive) in assay [1], 42.5% (inactive) in assay [3], -25.6% (inactive) in assay [7] and 55.1% (active) in assay [8]. In addition, the inhibition of aggregation in assay [2] was -10.5% (inactive). For the same molecule, the values for the nuclei count in assay [2] and in assay [3] were 98.2% and 96.6%, respectively. Besides, the fluorescence slope in assay [4] was -0.552 (inactive). Moreover, the NADPH fluorescence slope in assay [5] was -3.3e-05 (inactive). For the same molecule, the slope in assay [6] is 0.00528 (inactive).

`CCOc1cccc(-c2nnc3sc(COc4ccc(OC)cc4)nn23)c1`: in assay [1], the cell count worked out at 534. The inhibition in assay [1] was 7.7% (inactive); in assay [3] it was -93.7% (inactive); in assay [7] it was 7.6% (inactive); in assay [8], 17.6% (inactive). In addition, the inhibition of aggregation in assay [2] is -2.2% (inactive). Moreover, the nuclei count in assay [2] is 95.7%; in assay [3] it was 118%. Besides, in assay [4], the fluorescence slope is -0.433 (inactive). Moreover, the NADPH fluorescence slope in assay [5] was -3.1e-05 (inactive). Also, the slope in assay [6] is 0.00731 (inactive).

Take `NC(=O)c1ccccc1NC(=O)CCCN1C(=O)CCC1=O`: the cell count in assay [1] amounted to 567. The inhibition in assay [1] is -1.8% (inactive); in assay [3] it was -30.7% (inactive); in assay [7] it was 2.16% (inactive); in assay [8], 13.3% (inactive). In assay [2], the inhibition of aggregation was -7.8% (inactive). For the same molecule, the nuclei count in assay [2] amounted to 104%; in assay [3], 92.1%. In addition, the fluorescence slope in assay [4] was -0.601 (inactive). Besides, in assay [5], the NADPH fluorescence slope is -1.2e-05 (inactive). Further, the slope in assay [6] is 0.00648 (inactive).

With `O=S(=O)(c1ccccc1)N1CCN(S(=O)(=O)c2ccccc2)C1`, the cell count in assay [1] was found to be 281. Further, the inhibition in assay [1] is 5.1% (inactive); in assay [3], -60.7% (inactive); in assay [7], 10.4% (inactive); in assay [8] it was 13.2% (inactive). In assay [2], the inhibition of aggregation is -0.4% (inactive). Further, the nuclei count in assay [2] is 95%; in assay [3] it was 96.4%. In addition, the fluorescence slope in assay [4] was -0.337 (inactive). Also, the NADPH fluorescence slope in assay [5] was -5.3e-05 (inactive). Moreover, the slope in assay [6] is 0.00677 (inactive).

In the case of `CCOC(=O)N1CCC(n2c(=S)[nH]c3cc(OC)c(OC)cc3c2=O)CC1`, the cell count in assay [1] is 471. In addition, the inhibition is 4.8% (inactive) in assay [1], -6.8% (inactive) in assay [3], 14.4% (inactive) in assay [7] and 23.2% (inactive) in assay [8]. Moreover, the inhibition of aggregation in assay [2] was -23.4% (inactive). Besides, the nuclei count in assay [2] was found to be 108%; in assay [3], 105%. In addition, the fluorescence slope in assay [4] is -0.631 (inactive). Moreover, the NADPH fluorescence slope in assay [5] is 4.7e-05 (inactive). The slope in assay [6] is 0.00633 (inactive).

As for `CCOC(=O)/N=C(/NC(=O)Nc1ccc(C(=O)OCC)cc1)OC`, in assay [1], the cell count stood at 266. In addition, the inhibition is -3.6% (inactive) in assay [1], 7.6% (inactive) in assay [3], 13.9% (inactive) in assay [7] and 23.9% (inactive) in assay [8]. Further, the inhibition of aggregation in assay [2] was 17% (inactive). For the same molecule, the nuclei count in assay [2] was found to be 92.2%; in assay [3], 108%. The fluorescence slope in assay [4] is -0.583 (inactive). In addition, the NADPH fluorescence slope in assay [5] was -6e-05 (inactive). Moreover, the slope in assay [6] was 0.00625 (inactive).

`COc1ccc(-c2nc3c(n2O)CCC/C3=N\O)cc1`: the cell count in assay [1] came to 319. The inhibition in assay [1] is -8% (inactive); in assay [3], -2.4% (inactive); in assay [7] it was -16.5% (inactive); in assay [8], -26.8% (inactive). In assay [2], the inhibition of aggregation was 0.2% (inactive). For the same molecule, the nuclei count in assay [2] was 98.1%; in assay [3], 113%. For the same molecule, in assay [4], the fluorescence slope is -0.413 (inactive). The NADPH fluorescence slope in assay [5] is -7.6e-05 (inactive). In addition, the slope in assay [6] is 0.00746 (inactive).

Consider `COCc1nnc(NC(=O)c2ccc(S(=O)(=O)N(C)c3ccccc3)cc2)o1`, for which, in assay [1], the cell count worked out at 716. Besides, the inhibition in assay [1] is 2.4% (inactive); in assay [3], -21% (inactive); in assay [7] it was 13.8% (inactive); in assay [8] it was 7.35% (inactive). In assay [2], the inhibition of aggregation is -2% (inactive). The nuclei count in assay [2] was found to be 116%; in assay [3], 107%. In addition, in assay [4], the fluorescence slope was -0.575 (inactive). In assay [5], the NADPH fluorescence slope is 1.3e-05 (inactive). The slope in assay [6] is 0.00656 (inactive).

Take `CCOc1ccc(C2C=C(c3ccc(F)cc3)Nc3ncnn32)cc1` (stereo not given): the cell count in assay [1] amounted to 548. Besides, the inhibition in assay [1] is 11.5% (inactive); in assay [3], -113% (inactive); in assay [7] it was 6.86% (inactive); in assay [8], 12.6% (inactive). Besides, in assay [2], the inhibition of aggregation is -15.6% (inactive). Further, the nuclei count in assay [2] was found to be 74.5%; in assay [3] it was 125%. Besides, in assay [4], the fluorescence slope is -0.0654 (active). Also, in assay [5], the NADPH fluorescence slope was -6.9e-06 (inactive). Besides, the slope in assay [6] was 0.00554 (inactive).

`Cc1nn(C)c(C)c1S(=O)(=O)N1CCCC(C(=O)N2CCN(c3ccc(Cl)cc3)CC2)C1` (stereo not given): in assay [1], the cell count came out at 288. The inhibition was -3.9% (inactive) in assay [1], -270% (inactive) in assay [3], 11.1% (inactive) in assay [7] and 11.6% (inactive) in assay [8]. Besides, the inhibition of aggregation in assay [2] is -45.6% (inactive). Besides, the nuclei count in assay [2] came to 94.8%; in assay [3], 85.9%. The fluorescence slope in assay [4] was -0.591 (inactive). The NADPH fluorescence slope in assay [5] is -1.7e-05 (inactive). The slope in assay [6] is 0.00589 (inactive).
